The structures appear in SMILES notation. Out of some 410,000 compounds screened, about 18,000 (4.4%) were called active. Inconclusive results (about 7%) are left out. The list comes from a sample in which actives are over-represented; it also holds similar structures and randomly drawn compounds. Values without a mark were called inactive. Rule as the data show it: active = activity change below about -60%; inconclusive = no clear call, values can overlap the other calls; inactive = above about -39%.
% is scaled to controls: 0 for no effect and ±100 for the full control effect.

The assay in a line: qHTS Assay for inhibitors of the human cytomegalovirus (HCMV). To be noted: HFF cells, HCMV-luciferase reporter, 72 h; at 57.5 µM; active compounds read low. An excerpt:
NCGC Assay Overview: Infection with human cytomegalovirus (HCMV) continues to pose significant threats for pregnant women and immunocompromised hosts. HCMV causes serious morbidity and mortality in transplant recipients, and congenital HCMV is the leading infectious cause of mental retardation and deafness in children. In the 1990s, the annual costs associated with the disease burden of congenital CMV were estimated at around $2 billion. A HCMV vaccine is not available yet and HCMV therapies result in intolerable side effects and emergence of drug resistant viruses. […] Towards this goal we have developed and characterized a luciferase HCMV reporter that was initially used in 96 well plates and then optimized to 1536-well plates for utilization in screening of the MLSMR collection, the NGCG diversity collection and the NCGC Pharmaceutical Collection of approved and investigational drugs.
NCGC Assay Protocol Summary:
This is a cell-based assay for HCMV inhibition in HFFs cells. The screening used 2 compound doses and the HCMV-luciferase at MOI of 1 PFU/cell. Cells were treated and infected with HCMV. At 72 h post infection cell lysates were collected and luciferase activity was determined using the Glomax-Multi + Detection System (Promega, Madison, WI). Data were normalized to the controls for basal activity (buffer only) and known HCMV inhibitors Salinmoycin.
1536-well assay protocol for the assay:
(1) Add 3 ul CMV/HFF cell culture. 1000 cells/well in DMEM nirmal media.
(2) Incubate 16 hr at 37C.
(3) Add 23 nl control compound, 10uM of Salinomycin.
(4) Add 23 nl compounds in DMSO solution.
(5) Add 3 ul CMV suspension. Final 1 puf/ul, Virus stock 2000pfu/ul
(6) Incubate 72 hrs at 37C.
(7) Add 4 ul OneGlo Luc Reagent.
(8) Incubate 5 min at room temperature.
On the technique in general: In qHTS, concentration-response curves come from the screen itself.
With `CC1CCC2(CC1)N=C(c1ccccc1)C(=O)N2CC(=O)Nc1ccc(F)c(Cl)c1` (stereo unspecified), the activity change, negative = inhibition was -96% (active). As to `Cc1ccc(NC(=O)N2c3ccccc3SC2c2ccco2)c(C)c1` (stereo unspecified), the activity change, negative = inhibition was -32.4%.

`O=C(NCc1ccco1)O[C@H]1CC[C@@]23CCCN2C(=O)CCC[C@H]3[C@H]1Cc1ccccc1`: the activity change, negative = inhibition is 13.9%. For `COc1cccc(NC(=O)N(Cc2cn(C)c3ccccc23)C2CCCCCC2)c1`, the activity change, negative = inhibition was -105% (active). The value for `O=C(C1CCN(S(=O)(=O)c2cnc[nH]2)CC1)N1CCN(Cc2ccc3c(c2)OCO3)CC1` was 9.71%; that for `CC(=O)Nc1c(-c2ccc(C)cc2)nc2ccc(Cl)cn12` was 7.31%.

As for `CC(C)CNC(=S)NNC(=O)c1ccccc1OC(F)F`, the activity change, negative = inhibition was 2.34%. On to `CSc1ncnc2c1ncn2CCCNCC1CCCCC1`, for which the activity change, negative = inhibition is 8.49%. Regarding `COc1ccc2c(c1)C(C)=CC(C)(C)N2C(=O)CNCc1ccc2c(c1)OCO2`, the activity change, negative = inhibition is -9.9%. For `C/C(=N\Nc1nc(N2CCOCC2)nc(N2CCOCC2)n1)c1ccc([N+](=O)[O-])cc1`, the activity change, negative = inhibition is -66% (active).

Consider `CCOc1ccc(N(CC)S(=O)(=O)N2CCCC(C(=O)Nc3ccc(C(C)=O)cc3)C2)cc1` (stereo unspecified), for which the activity change, negative = inhibition was 11.4%.

Take `Cc1ccc(NC(=O)CN2C(=O)C(c3ccc(F)cc3)=NC23CCCCCC3)c(C)c1`: the activity change, negative = inhibition is 0.733%. The value for `CCn1nc(C(=O)Nc2ccc(N3CCOCC3)cc2)c2ccccc2c1=O` was -3.67%; that for `O=C1CCCCN1CCCC(=O)N1CCCC(Nc2ccc(F)cc2)C1` (stereo unspecified) was 4.92%. In the case of `O=C(CSc1nc(=O)n(Cc2cccnc2)c2c1CCC2)Nc1ccc(F)cc1F`, the activity change, negative = inhibition was -15.2%. Take `Cc1cc(C)cc(NC(=O)CCN2C(=O)c3ccccc3C2=O)c1`: the activity change, negative = inhibition was -12.5%. The value for `COC(=O)c1nc2n(n1)C(c1ccc([N+](=O)[O-])cc1)C(C(=O)Nc1ccc(Cl)cc1)=C(C)N2` (stereo unspecified) was 5.33%; that for `CCN1CCN(c2cc3nc(C)n(Cc4ccccc4)c(=O)c3cc2NC(=O)c2ccccc2F)CC1` was -85.2% (active). `O=C(NCCc1csc(-c2ccc(C(F)(F)F)cc2)n1)C(=O)Nc1ccc(F)c(Cl)c1`: the activity change, negative = inhibition is -16.3%. The value for `CN1c2ccccc2[C@@]2(CCN=C2N2CCOC2=O)[C@H]1c1cn(C)c2ccccc12` was 7.43%; that for `COc1ccc(N2CCN(C(=S)Nc3ccc(S(N)(=O)=O)cc3)CC2)cc1` was 9.64%. Then `CCCn1ccc2c(OCC(=O)NCc3ccc(F)cc3)cccc2c1=O`, with 13.2%; and `CC(=O)Nc1ccc(-c2ccnc3c2CC(C(=O)NC(C)C)O3)cc1` (stereo unspecified), with -16.6%; and `CC(NCC(=O)Nc1ccccc1C(=O)NC1CC1)c1ccccc1Cl` (stereo unspecified), with -103% (active). For `CC(C)c1nnc(NC(=O)COC(=O)/C=C/c2ccc([N+](=O)[O-])cc2)s1`, the activity change, negative = inhibition is 28.8%. The value for `CCOC(=O)C1CN(S(=O)(=O)c2ccc(F)cc2)C1` was 41%; that for `O=C(CCCN1C(=O)C(c2ccccc2)Oc2cccnc21)Nc1ccccc1Br` (stereo unspecified) was 4.91%; that for `CCN(C(=O)COC(=O)c1c(C)nn(-c2ccccc2)c1Cl)c1c(N)n(Cc2ccccc2)c(=O)[nH]c1=O` was -3.2%.

In the case of `CN(C)CCOC(=O)C(c1ccccc1)C1(O)CCCC1` (stereo unspecified), the activity change, negative = inhibition is 31.9%.

For `CCn1c(CNC(=O)c2ccccc2)nnc1SCC(=O)N1CCN(c2ccccc2)CC1`, the activity change, negative = inhibition is -25.6%. As for `CCOc1cccc(C(=O)Nc2nnc(S(=O)(=O)N(C)c3ccc(C)cc3)s2)c1`, the activity change, negative = inhibition was -25.8%. `Cc1cccc(C(=O)N2c3nc(-c4ccco4)nn3C3(CCCCC3)[C@@H]3CCCC[C@@H]32)c1`: the activity change, negative = inhibition is -17.9%. For `Cc1nnc(NC(=O)CSc2nc3c([nH]c4ccccc43)c(=O)n2-c2cccc(Cl)c2)s1`, the activity change, negative = inhibition is -12.8%. For the molecule `OC(c1ccccc1)c1nc(-c2cnc3ccccc3c2)cs1` (stereo unspecified), the activity change, negative = inhibition was 184%. With `CCOC(=O)c1cc(OC(=O)c2ccccc2Cl)n(-c2ccccc2)n1`, the activity change, negative = inhibition is -20.3%. Take `CCCn1nnnc1NCc1ccc(OC)cc1`: the activity change, negative = inhibition was -30.2%. As for `CC1(C)C(C=C(Cl)Cl)C1C(=O)NC(O)C(=O)c1ccccc1` (stereo unspecified), the activity change, negative = inhibition was -33.9%. For the molecule `CC(C)N(Cc1ccccc1)C(=O)COC(=O)c1ccccc1SCC(=O)N1CCCC1`, the activity change, negative = inhibition is -8.52%. Then `c1ccc2sc(SNC3CCCCC3)nc2c1`, with 15%. Turning to `O=C(c1ccc(N2CCCC2=O)cc1)N1CCN(c2ccc(C(F)(F)F)cc2[N+](=O)[O-])CC1`, the activity change, negative = inhibition was -85.8% (active). On to `Cn1c(N)c(C(=O)COC(=O)COc2ccc(Cl)cc2)c(=O)n(C)c1=O`, for which the activity change, negative = inhibition is -16.9%. Regarding `COc1cc(/C=C/C(=O)N2CCc3ccccc3C2)cc(OC)c1OC`, the activity change, negative = inhibition is 84.9%. Regarding `COc1ccc(CNC(=O)Cn2nnc(-c3ccc(S(C)(=O)=O)cc3)n2)cc1`, the activity change, negative = inhibition was 21.5%. For `Cc1cccc(C(=O)Nc2ccc(-c3nc4ncccc4o3)cc2C)c1`, the activity change, negative = inhibition is 24.6%. In the case of `Cc1c(CC(=O)NCC(=O)NCC(=O)O)c(=O)oc2cc3oc4c(c3cc12)CCCC4`, the activity change, negative = inhibition was -60.9% (active). With `c1ccc2c(c1)OCC(c1nn3cnnc3s1)O2` (stereo unspecified), the activity change, negative = inhibition is -4.38%.

Source of the values: PubChem BioAssay AID1259415 (National Center for Advancing Translational Sciences (NCATS), 2018).
